PubChem BioAssay AID2061166 (Soto Lab, Mitchell Center for Alzheimers Disease and …, 2025)
Unmarked numbers belong to inactive results.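 The calls were made as follows: active = mean tau seeding fluorescence area under 1% of vehicle, meaning inhibition above a set limit; inactive = the rest.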

The molecules below were run against Microtubule-associated protein tau (Homo sapiens) (UniProt P10636) (assay: blockers of AD brain-seeded tau fibril growth – biochemical, seed amplification, ThT fluorescence, primary screen (AID 2061166)). Details: Recombinant tau seeded by AD brain, ThT fluorescence AUC; at 100 µM; active compounds read high.
Microtubule-associated protein tau (Homo sapiens), sequence (P10636 whole entry, looked up): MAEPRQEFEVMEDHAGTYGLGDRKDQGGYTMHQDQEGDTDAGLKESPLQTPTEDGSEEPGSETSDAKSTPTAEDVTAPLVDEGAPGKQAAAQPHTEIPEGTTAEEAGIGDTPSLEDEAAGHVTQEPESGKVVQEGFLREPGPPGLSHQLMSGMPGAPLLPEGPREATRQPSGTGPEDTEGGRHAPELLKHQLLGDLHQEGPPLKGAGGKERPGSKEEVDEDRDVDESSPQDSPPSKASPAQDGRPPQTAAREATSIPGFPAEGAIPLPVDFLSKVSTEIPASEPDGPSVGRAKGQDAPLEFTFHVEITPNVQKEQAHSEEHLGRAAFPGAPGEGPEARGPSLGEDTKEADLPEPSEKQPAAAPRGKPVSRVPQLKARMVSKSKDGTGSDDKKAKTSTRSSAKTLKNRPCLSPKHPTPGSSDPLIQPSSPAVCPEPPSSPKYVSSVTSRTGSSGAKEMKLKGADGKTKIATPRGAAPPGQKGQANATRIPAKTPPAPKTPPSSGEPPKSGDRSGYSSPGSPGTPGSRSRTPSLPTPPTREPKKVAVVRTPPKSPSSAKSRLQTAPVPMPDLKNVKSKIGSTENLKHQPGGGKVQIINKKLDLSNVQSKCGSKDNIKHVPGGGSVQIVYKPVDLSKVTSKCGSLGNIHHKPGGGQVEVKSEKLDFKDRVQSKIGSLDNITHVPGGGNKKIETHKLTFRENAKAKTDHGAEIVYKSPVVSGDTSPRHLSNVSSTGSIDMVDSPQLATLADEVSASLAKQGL
`COc1ccc2c(c1)[nH]c1c(C)nccc12` showed an inhibition of 35.5%. With `Cc1cccc(C(C)c2cnc[nH]2)c1C` (configuration not stated) the inhibition was 17.4%. `O=C(CS(=O)C(c1ccccc1)c1ccccc1)NO` (configuration not stated) showed an inhibition of 7.82%. `Cn1c(CCCC(=O)O)nc2cc(N(CCCl)CCCl)ccc21` was tested, and the inhibition was 48%. `COc1ccc(C(=O)O)cc1OC` gave an inhibition of 11.4%. In the case of `O=c1c2ccccc2[se]n1-c1ccccc1`, the inhibition is reported as 51.6%. `CNC(=O)Oc1cccc2ccccc12` showed an inhibition of 63.7%. With `c1cncc(C2=NCCC2)c1` the inhibition was 32.6%. `COc1ccc2c3c([nH]c2c1)C(C)=NCC3` gave an inhibition of 11.8%. Work on `Cn1cc(C2=C(c3cn(C4CCN(Cc5ccccn5)CC4)c4ccccc34)C(=O)NC2=O)c2ccccc21` yielded an inhibition of 18.6%. With `COc1ccc(C(CN(C)C)C2(O)CCCCC2)cc1` (configuration not stated) the inhibition was 40.8%. `O=C1C=C2C=CC3CC2(O1)C1CCCCN31` (configuration not stated) showed an inhibition of 17%.
